Screening data (PubChem)
Giardia kill: Giardia lamblia killing; activity change, % at 7.66 µM, hits read low; 340,000 compounds, 0.15% hits; Giardia lamblia trophozoite viability; in the data active means activity change below about -80%; inconclusive means between about -30% and that limit;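 further: parasites exposed to compound for two days anaerobically before the ATP read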
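Each well holds 100 Giardia trophozoites and compound. After two days (48 hrs) at 37 deg C in anaerobic conditions, ATP is quantified by luminescence.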
KB-V1 MDR tox: kills drug-selected multidrug resistant KB-V1 cells; KB-V1 MDR cells viability, CellTiter-Glo, 72 h; Potency, µM (highest dose often 46.1 µM), most hits filed as cytotoxic; 400,000 compounds, 3.4% hits; further: potency means the concentration at half of the fitted maximal effect; nearly all actives have a fitted effect of over 60% in size
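KB-V1 cells (P-gp-expressing MDR subline of KB-3-1) in phenol-red-free DMEM with 10% FBS were exposed to library compounds over a concentration series for 72 h at 37 degrees C. Viability read by CellTiter-Glo luminescence; concentration-effect curves fitted after normalization.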
KB-3-1 cytotox: kills parental KB-3-1 adenocarcinoma cells. Potency, µM (highest dose often 46.1 µM), hits mostly cytotoxic. KB-3-1 viability, CellTiter-Glo ATP luminescence, 72 h. 400,000 compounds, 1.4% hits; further: potency means the concentration at half of the fitted maximal effect; nearly all actives have a fitted effect of over 60% in size
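Luminescent ATP read-out (CellTiter-Glo) measures survival of drug-naive KB-3-1 cells after 72 h compound exposure at 37 °C. Titration series was screened from lowest to highest concentration, with DMSO vehicle plates as background controls.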
Nrf2 inh: Nrf2 pathway inhibition. A549 ARE-Fluc reporter, luciferase luminescence, 18-24 h. AID 504444. 360,000 compounds, 2.1% hits. Potency, µM (titrated, usually from 46 µM), without a hit: top-dose activity change, negative = inhibition, usual class: inhibitors; further: potency means the concentration at half of the fitted maximal effect; nearly all actives have a fitted effect of over 60% in size
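In this cell-based qHTS, ARE-driven firefly luciferase in A549 cells reports Nrf2 activity; the luminescent signal after BugLite lysis is the measured value, with a prior CellTiter-Fluor read for cell health.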
A549 viability: A549 cytotoxicity, counter-screen for Nrf2 inhibitors; A549 ARE-Fluc cells, CellTiter-Fluor viability, 18-24 h; Potency, µM (titrated, usually from 46 µM), for inactives: at the highest dose activity change, negative = cytotoxicity, actives largely listed as inhibitors; 390,000 compounds, 0.16% hits; further: potency means the concentration at half of the fitted maximal effect
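A549 ARE_Fluc cells in 5% FBS OPTI-MEM were exposed to compounds in concentration-response for 18-24 h at 37 deg C. Viability was read by CellTiter-Fluor fluorescence (Ex 405/Em 525) after 30 min, before the luciferase read.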
PI4K2A block: inhibitors of human PI4K2A. Q9BTU6. purified PI4K2A, ADP-Glo luminescence, 1 h; hits give low values. activity change, negative = inhibition, % at 76.9 µM. 420,000 compounds, 0.13% hits. AID 1346378; in the data active means activity change below about -50%; inconclusive means mostly about -30% to -49%;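 further: -100% = wells without enzyme as full effect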
Target sequence (Q9BTU6 whole entry, looked up): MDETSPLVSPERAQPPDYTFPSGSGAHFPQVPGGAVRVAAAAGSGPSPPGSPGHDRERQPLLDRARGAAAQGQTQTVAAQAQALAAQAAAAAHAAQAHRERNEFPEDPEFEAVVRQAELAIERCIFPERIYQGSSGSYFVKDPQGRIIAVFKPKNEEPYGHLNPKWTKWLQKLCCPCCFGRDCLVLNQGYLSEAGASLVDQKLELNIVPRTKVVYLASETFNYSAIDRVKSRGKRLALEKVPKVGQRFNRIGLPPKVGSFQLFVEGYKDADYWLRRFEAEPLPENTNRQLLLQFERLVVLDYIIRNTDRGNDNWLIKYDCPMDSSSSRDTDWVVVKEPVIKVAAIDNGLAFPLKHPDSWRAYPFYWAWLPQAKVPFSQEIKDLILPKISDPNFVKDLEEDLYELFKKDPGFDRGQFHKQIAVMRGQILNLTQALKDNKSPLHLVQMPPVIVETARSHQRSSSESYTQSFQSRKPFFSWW
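ADP-Glo luminescence measured ADP generated by PI4K2A enzyme (4 ug/mL before mixing) with 1.2 mM PI substrate (pre-mix) and 300 microM ATP (pre-mix). Tris pH7.5 buffer with MgCl2, Triton X-100; 1 h reaction at ambient temperature.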
* hit, by the source's call; i = inactive; ? = inconclusive; · = no result given; ! = repeats disagree; [ ] = dose if it differs, or a comment. A selection: hits, their analogues and other compounds. The true share with any hit is near 5.7%. Unless noted, the call rests on the fitted dose curve; in most records, active means well fitted curve in the direction sought with a large enough effect; inconclusive means small, poorly fitted or top-dose-only effect, or another doubt; inactive means no such curve, though single readings can be large; an effect the other way counts as inactive or inconclusive. Unless noted, on the % scale 0 is the no-effect control and ±100 the full control effect.

SMILES	Giardia kill	KB-V1 MDR tox	KB-3-1 cytotox	Nrf2 inh	A549 viability	PI4K2A block
COc1ccc(NC(=O)CSc2nnc(-c3cccs3)o2)cc1Cl	·	·	·	·	·	1
CC(=O)N(O)CCCCCNC(=O)CCC(=O)N(O)CCCCCNC(=O)CCC(=O)N(O)CCCCCN	29	?	21µM*!	10µM*	-1%	-1
Cc1ccc2nc(CSc3nnc(-c4ccco4)n3-c3ccccc3)cc(=O)n2c1	22	10µM*	i	?	-2%	-2
COc1ccccc1NC(=O)c1sc(-c2ccc(Cl)cc2)cc1N	·	·	·	-1%	1%	-3
CN(C)c1ccc(C(=O)N/N=C/c2cc(Br)cc(Br)c2O)cc1	-9	?	?	13µM*	-12%	5
C=C1C(=O)[C@]23C[C@H]1CCC2[C@@]1(C)C(C[C@@H]3O)[C@](C)(C(=O)OC)CC[C@@H]1OC(C)=O (some centres undefined)	·	16µM*	?	·	·	-9
O=C1/C(=C/c2cccc([N+](=O)[O-])c2)CCc2ccccc21	3	16µM*	?	-9%	12%	7
Cc1ccc(NC(=O)OC2CC3CC2[C@H]2CCCCN2[C@H]3Cc2ccccc2)cc1 (some centres undefined)	·	·	·	·	·	4
COc1ccccc1-c1cc(C(F)(F)F)nc(S(=O)(=O)CCCC(=O)Nc2ccccc2F)n1	·	·	·	-6%[9.27 µM]	0%	10
CCCC(=O)NC(c1ccc(C)cc1)c1ccc2cccnc2c1O (centres undefined)	2	3.7µM*	?	?	0%	3
CC(C)CNC(=O)c1cccc(NC(=O)Cc2ccc(Cl)cc2)c1	1	5.8µM*	?	-6%	0%	-1
CCOC(=O)c1ccc(NC(=S)N2CCSC2c2ccc(Cl)cc2)cc1 (centres undefined)	-3	?	i	21µM*	?	4
O=C(Cc1ccccc1)Nc1sc2c(c1C(=O)Nc1ccc(Cl)cc1)CCOC2	·	·	·	-20%	-2%	·
CCOc1ccc(/C=C/c2ccnc3ccccc23)cc1OCC	·	?	i	·	·	·
O=C(Nc1cccc(C(F)(F)F)c1)N1CCC(c2nc(-c3ccc(F)cc3)no2)CC1	-14	2.6µM*	i	?	?	5
COc1ccc(N(C(=O)c2snc(C(N)=O)c2N)C(C(=O)NC2CCCC2)c2ccco2)cc1 (centres undefined)	22	i	i	-15%	-17%	-2
COCCn1c(=S)[nH]c2cc(C(=O)N3CCC(C(N)=O)(N4CCCCC4)CC3)ccc2c1=O	-3	i	i	·	0%	-4
Cc1ccccc1NC(=O)c1ccc(Nc2c([N+](=O)[O-])cc([N+](=O)[O-])c3ccccc23)cc1	-5	16µM*	i	?	-9%	-6
Cc1cc(N2CCN(C(=O)/C=C/C(=O)O)CC2)c2ccccc2n1	6	i	i	-9%	?	3
COCc1c(C(=O)OCC(=O)N2c3ccccc3NC(=O)C2(C)C)oc2ccccc12	21	16µM*	i	?	0%	0
O=C(N/N=C/c1cc([N+](=O)[O-])ccc1Cl)c1cnccn1	-6	i	2.6µM*	24%	1%	-13
O=C(CCCc1nc(-c2ccc(Cl)cc2)no1)N1CCOCC1	-17	9.2µM*	?	?	-9%	2
O=c1c2sc3nc(N4CCOCC4)c4c(c3c2ncn1CCc1ccccc1)CCCC4	-3	2.3µM*	i	0%	10%	-4
COc1cc(CN2CC(=O)N(c3ccc(C)c(C)c3)C2=S)cc(OC)c1OC	3	16µM*	?	-7%	0%	-1
COc1ccccc1C(=O)NCCC(=O)Nc1ccc(S(=O)(=O)N2CCC(C)CC2)cc1	-13	i	i	12µM*	-13%	-3
SMILES	Giardia kill	KB-V1 MDR tox	KB-3-1 cytotox	Nrf2 inh	A549 viability	PI4K2A block
CCC(CC)c1nnc(NC(=O)c2ccc([N+](=O)[O-])cc2)s1	3	21µM*	i	4%	-13%	5
CCc1ccc(Cn2c(CNS(=O)(=O)c3ccc4c(c3)CCCC4)nc3cccnc32)cc1	·	·	·	·	-5%	-3
CCC(C(=O)NC1CCCC1)N(Cc1ccc2c(c1)OCO2)C(=O)c1snc(C(N)=O)c1N (centres undefined)	-3	i	i	-5%	-12%[1.84 µM]	-4
COc1cc(NC(=O)c2ccc(S(=O)(=O)N(C)c3ccccc3)cc2)cc(OC)c1	-5	?	i	?	-14%	-1
Cc1nc(NCc2ccco2)[nH]c(=O)c1CCC(C)C	-13	i	i	?	·	-9
COc1ccc(S(=O)(=O)N2CCOCC2)cc1NS(=O)(=O)c1ccc(F)c(F)c1	-3	23µM*	i	5%	11%	3
O=C1c2c(O)ccc(O)c2C(=O)c2c(NCCNCCO)ccc(NCCNCCO)c21	-3	21µM*	0.65µM*	?	13µM*	?
COC(=O)/C=C/c1ccccc1S(=O)(=O)N(Cc1ccccc1)Cc1ccco1	17	7.3µM*	3.3µM*	-14%	2%	-12
NC1CCc2ccccc21 (centres undefined)	·	i	?	·	·	·
Cn1c(Cc2cccc3ccccc23)nnc1SCC(=O)N1CCN(c2ccccc2)CC1	36	15µM*	i	?	-11%	1
O=C(NCCc1csc2nc(-c3cccc(F)c3)nn12)c1ccc(Br)o1	·	i	i	·	5%	1
COC(=O)[C@]12CCCCC=C1N(CCc1ccc(OC)c(OC)c1)C(=O)[C@H](CC(=O)NCCc1ccccc1OC)C2	·	16µM*	i	·	·	-2
O=[N+]([O-])c1ccc(N2CCN(S(=O)(=O)c3ccccc3)CC2)c2cccnc12	5	8.2µM*	i	?	-7%	-3
O=C(NC1CCCCC1)C(c1ccc2ncccc2c1)N(Cc1ccccc1)C(=O)c1cccs1 (centres undefined)	23	23µM*	i	18µM*	-26%	-1
Cc1nn(Cc2cccc(C(=O)O)c2)c(C)c1[N+](=O)[O-]	9	?	i	0%	0%	-4
Cc1cc(C)n(-c2ccc(C(=O)Nc3ccc(S(=O)(=O)N(C)C)cc3)cc2)n1	1	?	i	?	-23%	3
Nn1c(SCC(=O)Nc2ccc(OCc3ccccc3)cc2)nnc1-c1cc(-c2ccccc2)n[nH]1	·	·	·	·	·	2
Cn1c(N2CCCC2)nc2c1c(=O)n(Cc1ccc(Cl)cc1)c(=O)n2C	9	?	i	?	5%	0
